# Compound activity deposited in PubChem by National Center for Advancing Translational Sciences (NCATS).
# BAZ2B block – qHTS Assay for Inhibitors of BAZ2B; 4.4% of 360,000 active; Potency, µM (highest dose often 114 µM), most hits filed as inhibitors; AID 504333, 2011; AlphaScreen BAZ2B-H3K14Ac peptide displacement; further: nearly all actives have a fitted effect of over 60% in size
#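 Complex of BAZ2B and biotin-H3K14Ac (50 nM apiece) forms over 30 min at RT, then faces library compounds up to 110 uM for another 30 min; AlphaScreen beads added, 20 min dark incubation, luminescence read.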
# G9a inh – qHTS Assay for Inhibitors of Histone Lysine Methyltransferase G9a; G9a H3K9 monomethylation, AlphaScreen, 2 h; Potency, µM (top dose mostly 102 µM), hits mostly inhibitors; 8.8% of 350,000 active; AID 504332, 2011; further: nearly all actives have a fitted effect of over 75% in size
#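 AlphaScreen read-out: biotin-H3K9 peptide (500 nM) methylation by 20 nM enzyme with 20 uM SAM, 2 h at room temperature after 15 min compound preincubation; anti-monomethyl H3K9 antibody plus donor/acceptor beads, 10 min dark.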
# PI5P4K alpha inh – qHTS for Inhibitors of phosphatidylinositol 5-phosphate 4-kinase (PI5P4K); Phosphatidylinositol 5-phosphate 4-kinase type-2 alpha (Homo sapiens), P48426; PI5P4Kalpha enzyme, ADP-Glo luminescence, 60 min; stronger effect = lower value; max response, %; 1.2% of 330,000 active; active means max response of -50% or lower; inconclusive means between -30% and -50%; inactive means -30% or higher; further: value at the top dose of about 77 µM
# Target sequence (P48426 whole entry, looked up): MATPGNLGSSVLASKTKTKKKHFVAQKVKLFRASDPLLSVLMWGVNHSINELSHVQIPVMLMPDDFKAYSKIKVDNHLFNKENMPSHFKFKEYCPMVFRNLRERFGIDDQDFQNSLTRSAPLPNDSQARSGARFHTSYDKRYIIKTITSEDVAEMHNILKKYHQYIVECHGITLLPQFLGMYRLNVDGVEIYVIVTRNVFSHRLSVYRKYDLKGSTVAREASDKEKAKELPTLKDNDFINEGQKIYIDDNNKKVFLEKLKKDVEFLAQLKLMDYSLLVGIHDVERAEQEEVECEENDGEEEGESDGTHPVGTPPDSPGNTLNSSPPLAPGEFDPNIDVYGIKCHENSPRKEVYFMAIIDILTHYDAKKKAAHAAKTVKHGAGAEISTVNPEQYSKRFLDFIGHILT
#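 PI5P4Kalpha ADP-Glo assay; 5 microM ATP final; 60 min RT reaction; HEPES pH 7.4/EGTA/CHAPS, 5% DMSO; controls lacking substrate or enzyme; luminescent end-point.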
# HP1b chromo inh – HTS for Inhibitors of HP1-beta Chromodomain Interactions with Methylated Histone Tails; Chromobox protein homolog 1 (Homo sapiens), P83916; AlphaScreen HP1-beta / biotin-H3K9me3 peptide binding; Potency, µM (top dose mostly 114 µM), actives largely listed as inhibitors; 0.56% of 390,000 active; AID 540317, 2011; further: nearly all actives have a fitted effect of over 70% in size
#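 HP1-beta protein (50 nM final) preincubated 30 min at room temperature with biotinylated H3(1-18)K9me3 peptide (50 nM) in PBS pH 7.4, 0.01% Tween-20, then compound added for 30 min. AlphaScreen streptavidin donor/nickel chelate acceptor beads (10 ug/mL final), 30 min dark, luminescence read.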
# PLK1 PBD block – qHTS for Inhibitors of PLK1-PDB (polo-like kinase 1 - polo-box domain): Primary Screen; 2.8% of 360,000 active; Potency, µM, most hits filed as inhibitors; Plk1 PBD binding of FITC phosphopeptide, fluorescence polarization; Serine/threonine-protein kinase PLK1 (Homo sapiens), P53350; further: series mostly up to about 57 µM; nearly all actives have a fitted effect of over 65% in size
# JMJD2A Tudor inh – qHTS Assay for Inhibitors of JMJD2A-Tudor Domain; 4.4% of 390,000 active; Lysine-specific demethylase 4A (Homo sapiens), O75164; AlphaScreen JMJD2A-Tudor / H3K4me3 peptide binding; Potency, µM (highest dose often 114 µM), actives largely listed as inhibitors; further: nearly all actives have a fitted effect of over 50% in size
# Hits are given with their value; 0 = inactive; ? = inconclusive; - = no result shown; [ ] = dose if it differs, or a comment. Hits are enriched below; roughly 12% of the tested compounds scored in any of these assays. Unless noted, the call rests on the fitted dose curve; in most records, active means well fitted curve in the direction sought with a large enough effect; inconclusive means small, poorly fitted or top-dose-only effect, or another doubt; inactive means no such curve, though single readings can be large; an effect the other way counts as inactive or inconclusive.
SMILES,BAZ2B block,G9a inh,PI5P4K alpha inh,HP1b chromo inh,PLK1 PBD block,JMJD2A Tudor inh
O=C1C(=O)N(Cc2cccnc2)C(c2cccc(Br)c2)/C1=C(/O)c1ccc2c(c1)OCO2 (stereo not drawn),0,?,0,0,0,?
CCOC(=O)C1=C(C)N(CCCC(=O)O)C(=O)NC1c1ccccc1OS(=O)(=O)c1ccccc1[N+](=O)[O-] (stereo not drawn),-,-,-76,0,0,0
CC(=O)Nc1nonc1-c1nnc(SCC(=O)Nc2ccc(F)cc2F)n1-c1ccccc1,0,0,-,0,-,0
CCc1ccc(-c2nc(CS(=O)CC(=O)NC3CCCCCC3)c(C)o2)cc1 (stereo not drawn),0,-,0,0,30µM,0
O=C1C(=O)N(Cc2cccnc2)C(c2cccc(O)c2)/C1=C(\O)c1ccc2c(c1)OCCO2 (stereo not drawn),?,35µM,0,0,0,0
N#CC(=Nc1cccc(F)c1)C1=C(O)c2ccccc2C1=O,-,-,0,-,0,-
CC(C)c1cc(C(=O)NC(C)c2ccccc2)no1 (stereo not drawn),0,0,-,0,-,0
Cc1ccc(-n2nc3c(c2NC(=O)c2ccc(Br)o2)CSC3)c(C)c1,0,40µM,-,0,0,0
S=c1[nH]nc([C@@H]2C[C@H]2c2ccccc2)n1-c1ccccc1Cl,0,5µM,0,0,0,?
CCc1nc2c(OCc3ccc(OC(F)F)cc3)cccn2c1N(C)C(=O)c1cccs1,-,-,0,-,0,-
COc1ccc(OC)c(Nc2nc(-c3sc(NC(=O)c4ccccc4)nc3C)cs2)c1,0,0[12.7 µM],-,-,-,-
Nc1[nH][nH]c(=O)c1N=Nc1cccc(Cl)c1,?,?,0,0,0,?
CN(C)S(=O)(=O)c1cccc(NC(=O)c2cc(=O)[nH]c(=O)[nH]2)c1,?,1.12µM,0,0,0,?
Cc1cccc(OCCC(=O)OCC(=O)Nc2c(C)nn(-c3ccccc3)c2C)c1,0,35µM,0,0,0,0
O=S(=O)(c1ccc(NC(=S)N2CCOCC2)cc1)N1CCCCC1,-,-,0,-,0,-
CCN(C(=O)c1ccco1)c1nc(-c2ccc(OC)cc2)cs1,79.4µM,0,0,0,0,0
Cc1ccc(SCc2nc(-c3ccccc3)no2)cc1,0,0[12.7 µM],0,0,0,0
CC(=NNc1nc2ccccc2o1)c1cc2ccccc2cn1,-,-,0,0,0,10µM
COc1ccc(C2=C(Nc3ccc(C)cc3C)c3ccccc3C2=O)cc1,0,?,-,0,-,28µM
CC(C)c1ccc2occ(-c3nn[nH]n3)c(=O)c2c1,56µM,?,0,0,0,18µM
O=C(C1CC1)N1CCc2cc(Br)cc(S(=O)(=O)N3CCCCCC3)c21,0,0,-,0,0,0
COc1ccc(N2CCN(C(=O)CCn3cnc4onc(-c5ccc(F)cc5)c4c3=O)CC2)cc1,?,14µM,-,0,-,?
CCc1ccc(C(=O)c2cn(CC(=O)Nc3ccc(OC)c(OC)c3)c3ccc(C)cc3c2=O)cc1,?,0,-,0,-,0
CCc1ccc(NC(=O)c2cccc(N3CCCS3(=O)=O)c2)cc1,0,0,-,0,-,0
Cc1ccc([N+](=O)[O-])cc1-c1ccc(/C=N/NC(=O)CN2CCOCC2)o1,0,?,0,0,0,?
O=C(c1ccc2c(c1)N(Cc1cccc(Cl)c1)C(=O)c1ccccc1S2(=O)=O)N1CCCC1,0,0,-,0,-,0
COc1cccc(C(Nc2ccccn2)c2oc(CO)cc(=O)c2O)c1 (stereo not drawn),79µM,1.3µM,0,?,21µM,45µM
N#CC1=C(N)OC2=C(CC/C2=C\c2ccccc2Cl)C1c1ccccc1Cl (stereo not drawn),?,22µM,0,0,0,?
CN1CCN(S(=O)(=O)c2ccc(N(C)Cc3ccc(OC(F)F)cc3)c([N+](=O)[O-])c2)CC1,50.1µM,0[0.501 µM],0,?,0,?
